# From PubChem BioAssay (NCATS)
# Inconclusive results are not listed. Unmarked numbers belong to inactive results. Calls of active or inactive are those of the source. Calls come from the whole dose curve; as a rule, active = well fitted inhibition curve with a large enough effect; inconclusive = small, poorly fitted or top-dose-only effect; inactive = no such curve, though single readings can be large or run the other way. Non-standard residues stand in square brackets, D forms with d. Residues, ends and D or L forms follow the SMILES beside them. *: point of attachment. Sta = CC(C)C[C@H](N)[C@@H](O)CC(=O)O; Isovaleryl = CC(C)CC(=O)*
# Experiment: Primary qHTS for inhibitors of La Crosse Virus (LACV) - induced cell death in SH-SY5Y cells (AID 1508616);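 for activity change: top concentration of the series differs between compounds; 0% = infected DMSO wells and 100% = uninfected DMSO wells; higher means more rescue of cells from virus-induced death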
# Settings: SH-SY5Y LACV cytopathicity rescue, ATP luminescence, 6 d; series mostly up to 4.29 µM; activity change: at the top concentration
# From the text: Assay Provider: Karin Peterson Ph.D.
# National Institute of Allergy and Infection Diseases, National Institute of Health
# La Crosse Virus (LACV) is a California serogroup mosquito-borne arbovirus, family Peribunyaviridae, which is an endemic pathogen in North America and can induce a rare, life-threatening neurological disease in children. LACV was first isolated in the early 1960s, from a summer "rural encephalitis" case in La Crosse, Wisconsin, USA. Since then, LACV encephalitis cases have been found in more than twenty states, with most cases in the Mississippi and Ohio River basins. The life cycle of LACV is maintained between the vector, the eastern tree-hole mosquito Aedes triseriatus, and vertebrate hosts including eastern gray squirrels (Sciurus carolinensis) and chipmunks (Tamiasstriatus grinseus). […] Most LACV infections in humans are asymptomatic or induce mild clinical symptoms of fever, headache, lethargy and vomiting. However, in some cases LACV can cause severe neuroinvasive disease, including encephalitis, meningitis, and meningoencephalitis, requiring hospitalization. To date, there is neither a licensed vaccine nor a Food and Drug Administration (FDA) approved antiviral therapy available to prevent or treat LACV encephalitis. The primary treatment for viral encephalitis is palliative care due to the lack of therapeutics. In the current study, we conducted a screen of 4,096 FDA approved and bioactive small molecules against LACV, by screening for rescue of LACV-induced cell death in SH-SY5Y cells.
# LACV-induced cytopathicity assay
# SEQUENCE No. (1,2, 3, etc.); […] (e.g., Cells, Incubation, Reagent, etc.); VALUE and DESCRIPTION.
# 1. Reagent; 2 uL; Cell solution.
# 3. Compounds; 23nL; Compound library
# 4. Reagent; 12 uL; LACV virus
# 6. Reagent; 24 uL; ATPLite (PerkinElmer)
# 7. Time; 5 min; Room temperature
# 8. Detection; Luminescence; View
# NOTES (numbers refer to sequence above)
# 1. Seed 6000 SH-SY5Y cells (ATCC CRL-2266) in 2 microL/well media (DMEM/F12 10% FBS, 1x L-Glutamine, 1x Pyruvate, 1x NEAA, 1x Pen/Strep) in 384-well assay plates (tissue culture treated, white, solid bottom).
# 2. Incubate at 37 degrees C with 5% CO2 for 24 hr.
# 3. Dispense 23 nL/well compounds in DMSO via pin transfer.
# 4. Dispense 12 microL/well of LACV (LACV/human/1978) in media at 0.01 MOI.
# 5. Incubate at for 6 days at 37C 5% CO2
# 6. Dispense 24 microL/well of ATPLite 1step Luminescence assay system (PerkinElmer).
# 7. Incubate for 5 min at room temperature.
# 8. Read luminescence signal (Viewlux plate reader, PerkinElmer). Data was normalized with DMSO control wells containing LACV as 0%, and DMSO control wells without virus as 100%.
# Potency is the fitted concentration of half-maximal effect.
Compound,activity change,Potency
O=C(O)c1cn(-c2ccc(F)cc2)c2cc(N3CCNCC3)c(F)cc2c1=O,-5.4% [at 1.78 µM],–
CC(C)CC(=O)N[C@H](C(=O)N[C@H](C(=O)N[C@@H](CC(C)C)[C@@H](O)CC(=O)N[C@@H](C)C(=O)N[C@@H](CC(C)C)[C@@H](O)CC(=O)O)C(C)C)C(C)C (Isovaleryl-VV[Sta]A[Sta]-OH),0.699%,–
CCN(CC)CCOc1ccc(Cc2ccccc2)cc1,-5.45%,–
CC1(C)C(=O)N(CCN2CCC(C(=O)c3ccc(F)cc3)CC2)c2ccccc21,-7.72% [at 9.63 µM],–
O=C(CCc1ccc(O)cc1)c1c(O)cc(O)cc1O,9.44% [at 9.63 µM],–
CN(C)C(=O)COC(=O)Cc1ccc(OC(=O)c2ccc(N=C(N)N)cc2)cc1,-12.7%,–
O=C(O)c1cccnc1Nc1cccc(C(F)(F)F)c1,–,inactive
CCCCCCCCOc1ccccc1C(=O)Nc1ccc(C(=O)OCC[N+](C)(CC)CC)cc1,24.6%,–
C[C@@H](N)C1CCC(C(=O)Nc2ccncc2)CC1 (stereo not given in full),-8.54% [at 9.63 µM],–
CCCCc1ccc2nc(NC(=O)OC)[nH]c2c1,-83.8%,–
O=c1c(O)c(-c2cc(O)c(O)c(O)c2)oc2cc(O)cc(O)c12,-15.3% [at 9.63 µM],–
OC(CN1CCN(c2cccc(Cl)c2)CC1)C(c1ccccc1)c1ccccc1 (stereo not given),3.97% [at 9.63 µM],–
CC(=O)N1CCN(c2ccc(OC[C@H]3CO[C@](Cn4ccnc4)(c4ccc(Cl)cc4Cl)O3)cc2)CC1,-6.73% [at 9.63 µM],–
CC1=C(C)C(=O)C(C(CCCCCC(=O)O)c2ccccc2)=C(C)C1=O (stereo not given),-16.7%,–
Nc1cc(C(Cl)=C(Cl)Cl)c(S(N)(=O)=O)cc1S(N)(=O)=O,0.0874%,–
CN(C)c1ccc(O)c2c1C[C@H]1C[C@H]3[C@H](N(C)C)C(=O)C(C(N)=O)=C(O)[C@@]3(O)C(=O)C1=C2O,-2.63%,–
COC(=O)C1=C(C)NC(C)=C(C(=O)OCCCN2CCC(c3ccccc3)(c3ccccc3)CC2)C1c1cccc([N+](=O)[O-])c1 (stereo not given),21%,–
CCCc1cc(=O)[nH]c(=S)[nH]1,0.831%,–
COc1ccc2cc([C@H](C)C(=O)O)ccc2c1,-0.366%,–
Cc1ccc(Nc2nccc(N(C)c3ccc4c(C)n(C)nc4c3)n2)cc1S(N)(=O)=O,31.8%,–

Compound,activity change,Potency
c1cnc2cc3c(cc2n1)C1CNCC3C1,20.3%,–
Cc1nc(Nc2ncc(C(=O)Nc3c(C)cccc3Cl)s2)cc(N2CCN(CCO)CC2)n1,12.5%,–
CC[C@]1(O)C[C@H]2CN(CCc3c([nH]c4ccccc34)[C@@](C(=O)OC)(c3cc4c(cc3OC)N(C=O)[C@H]3[C@@](O)(C(=O)OC)[C@H](OC(C)=O)[C@]5(CC)C=CCN6CC[C@]43[C@@H]65)C2)C1,–,100 nM (active)
CCCS(=O)c1ccc2nc(NC(=O)OC)[nH]c2c1 (stereo not given),-20.3%,–
O=C(OC1C[C@H]2CC[C@@H](C1)[N+]21CCCC1)C(O)(c1ccccc1)c1ccccc1 (stereo not given in full),16.7%,–
Nc1nc(OCc2ccccc2)c2[nH]cnc2n1,11.4% [at 9.63 µM],–
Cc1cc(=O)c2c(O)c3c(O)cc(=O)c4c3c3c(cc(O)c1c23)C(C)(C)C=4O,123% [at 1.78 µM],–
NC(=O)Cc1cccc(C(=O)c2ccccc2)c1N,28.4%,–
Cc1cccc(C#Cc2ccccc2)n1,-5.65% [at 9.63 µM],–
c1ccc2[nH]c(-c3cscn3)nc2c1,0.212%,–
O=C(NC(Cc1cc(=O)[nH]c2ccccc12)C(=O)O)c1ccc(Cl)cc1 (stereo not given),20%,–
COCCCN1CCC(NC(=O)c2cc(Cl)c(N)c3c2OCC3)CC1,35.2%,–
C=C(c1ccc(C(=O)O)cc1)c1cc2c(cc1C)C(C)(C)CCC2(C)C,46.4%,–
O=C1CCc2ccc(OCCCCN3CCN(c4cccc(Cl)c4Cl)CC3)cc2N1,48.7%,–
CN(C)[C@@H](CCOc1cccc2ccccc12)c1ccccc1,-4.57%,–
CCCCC(CC)COC(=O)C(C#N)=C(c1ccccc1)c1ccccc1 (stereo not given),-0.586%,–
COc1cc(OC)c(C(=O)CCCN2CCCC2)c(OC)c1,30.5%,–
CC(C)c1nc(CN(C)C(=O)N[C@H](C(=O)N[C@@H](Cc2ccccc2)C[C@H](O)[C@H](Cc2ccccc2)NC(=O)OCc2cncs2)C(C)C)cs1,-3.5%,–
C[C@H](Cc1ccc(O)c(O)c1)[C@@H](C)Cc1ccc(O)c(O)c1,–,1000 nM (active)
Nc1nc(N)c(N=O)c(OCC2CCCCC2)n1,11.6% [at 9.63 µM],–
